Source: PubChem BioAssay (NCATS)
Records with an inconclusive call do not appear. Entries that show only a call come without a potency. Calls of active or inactive are those of the source. Calls follow the shape of the dose curve; as a rule, active = well fitted inhibition curve with a large enough effect; inconclusive = small, poorly fitted or top-dose-only effect; inactive = flat fitted curve, though single readings scatter.

Tested on: ICS
Test: qHTS profiling for inhibitors of Plasmodium falciparum proliferation (AID 504749); also: nearly all actives have a fitted effect of over 60% in size
Settings: P. falciparum in erythrocytes, SYBR Green DNA, 72 h; series mostly up to 28.7 µM
Outline: (§1)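 SYBR Green fluorescence (ex 485 nm, em 535 nm) reports parasite DNA after 72 h compound exposure of infected red cells at 0.3% parasitemia, 2.5% hematocrit; signal normalized to 0.29 uM artemisinin and vehicle wells.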
Potency is read from the fitted curve at half-maximal effect.

SMILES	Potency
CC(=O)Nc1ccc(OC(C)=O)cc1	inactive
CC(C)(C)c1ccc2c(S(=O)(=O)O)c(C(C)(C)C)ccc2c1	inactive
CCCCCCCCCCCCOCCCN	inactive
COC(=O)C(CN)c1c[nH]c2ccc(OC)cc12 (stereo not drawn)	inactive
CC1(C)S[C@@H]2[C@H](NC(=O)C3(N)CCCCC3)C(=O)N2[C@H]1C(=O)O	inactive
FC(F)(F)C(F)(F)C(F)(F)C(F)(F)C(F)(F)C(F)(F)F	inactive
CCCCO	inactive
CCOC(=O)c1c[nH]c2cc(OCC(C)C)c(OCC(C)C)cc2c1=O	79.4 nM (active)
CCN(CC)CCOc1ccc2nc(N(C)C)sc2c1	inactive
OCl	inactive
COC(=O)CC[C@H](N)C(=O)O	inactive
COc1cc(S(C)=O)ccc1-c1nc2ncccc2[nH]1 (stereo not drawn)	inactive
O=C(O)Cc1nn(Cc2ccc(Br)cc2F)c(=O)c2ccccc12	inactive
O=C(O)/C=C/c1ccccc1	inactive
Cc1cccc(C)c1NC(=O)NC1=CCCN1C	inactive
NCC[C@H](O)C(=O)N[C@@H]1C[C@H](N)[C@@H](O[C@H]2O[C@H](CN)[C@@H](O)[C@H](O)[C@H]2O)[C@H](O)[C@H]1O[C@H]1O[C@H](CO)[C@@H](O)[C@H](N)[C@H]1O	inactive
CC1=CC(=O)NS(=O)(=O)O1	inactive
O=C(O)[C@H]1C(=CCO)O[C@H]2CC(=O)N12	inactive
CCC(Cc1c(I)cc(I)c(O)c1I)C(=O)O (stereo not drawn)	inactive
CCCCC[C@H](O)/C=C/[C@@H]1[C@H]2C/C(=C/CCCC(=O)O)O[C@H]2C[C@H]1O	inactive

SMILES	Potency
FCOC(C(F)(F)F)C(F)(F)F	inactive
C=Cc1ccc(S(=O)(=O)O)cc1	inactive
CC12CCC(C[N+](C)(CCC[N+](C)(C)C)C1)C2(C)C (stereo not drawn)	inactive
CC1CC(OC(=O)C(O)c2ccccc2)CC(C)(C)C1 (stereo not drawn)	inactive
CC/C(=C(/CC)c1ccc(OP(=O)(O)O)cc1)c1ccc(OP(=O)(O)O)cc1	inactive
O=C(NNCNNC(=O)c1ccncc1)c1ccncc1	inactive
CC(C)c1ncc([N+](=O)[O-])n1C	inactive
CC(C)CCC[C@@H](C)[C@H]1CC[C@H]2[C@@H]3CC[C@@H]4C[C@H](O)CC[C@]4(C)[C@H]3CC[C@]12C	inactive
Cc1ccc(S(=O)(=O)NCl)cc1	inactive
CC(/C=C/C=C(\C)C(=O)O[C@@H]1O[C@H](CO[C@@H]2O[C@H](CO)[C@@H](O)[C@H](O)[C@H]2O)[C@@H](O)[C@H](O)[C@H]1O)=C\C=C\C=C(C)\C=C\C=C(/C)C(=O)O[C@@H]1O[C@H](CO[C@@H]2O[C@H](CO)[C@@H](O)[C@H](O)[C@H]2O)[C@@H](O)[C@H](O)[C@H]1O	inactive
CCCCCCCCCCCCCCCCCC(=O)OCC(C)O (stereo not drawn)	inactive
CC(C)(Oc1ccc(C2CCCc3ccccc32)cc1)C(=O)O (stereo not drawn)	inactive
CO	inactive
O=C(O)/C=C/C(=O)Nc1ccc(S(=O)(=O)Nc2nccs2)cc1	inactive
N[C@H](CC(=O)O)C(=O)O	inactive
CCCc1ccc(C(=O)O)cc1	inactive
O=S(=O)(O)CC(S)CS (stereo not drawn)	inactive
O=c1[nH]c(=O)n([C@H]2C[C@H](O)[C@@H](CO)O2)cc1/C=C/Br	inactive
CN[C@@H]1[C@H](O[C@H]2[C@H](O[C@H]3[C@H](O)[C@@H](O)[C@H](N=C(N)N)[C@@H](O)[C@@H]3N=C(N)N)O[C@@H](C)[C@]2(O)C=O)O[C@@H](CO)[C@H](O)[C@H]1O	inactive

Tested on: JCK
Test: as above
Settings: P. falciparum in erythrocytes, SYBR Green DNA, 72 h; series mostly up to 28.7 µM
Outline: as §1

SMILES	Potency
CC(=O)Nc1ccc(OC(C)=O)cc1	inactive
CC(C)(C)c1ccc2c(S(=O)(=O)O)c(C(C)(C)C)ccc2c1	inactive
CCCCCCCCCCCCOCCCN	inactive
COC(=O)C(CN)c1c[nH]c2ccc(OC)cc12 (stereo not drawn)	inactive
CC1(C)S[C@@H]2[C@H](NC(=O)C3(N)CCCCC3)C(=O)N2[C@H]1C(=O)O	inactive
FC(F)(F)C(F)(F)C(F)(F)C(F)(F)C(F)(F)C(F)(F)F	inactive
CCCCO	inactive
CCOC(=O)c1c[nH]c2cc(OCC(C)C)c(OCC(C)C)cc2c1=O	282 nM (active)
CCN(CC)CCOc1ccc2nc(N(C)C)sc2c1	inactive
OCl	inactive
COC(=O)CC[C@H](N)C(=O)O	inactive
COc1cc(S(C)=O)ccc1-c1nc2ncccc2[nH]1 (stereo not drawn)	inactive
O=C(O)Cc1nn(Cc2ccc(Br)cc2F)c(=O)c2ccccc12	inactive
O=C(O)/C=C/c1ccccc1	inactive
Cc1cccc(C)c1NC(=O)NC1=CCCN1C	inactive
NCC[C@H](O)C(=O)N[C@@H]1C[C@H](N)[C@@H](O[C@H]2O[C@H](CN)[C@@H](O)[C@H](O)[C@H]2O)[C@H](O)[C@H]1O[C@H]1O[C@H](CO)[C@@H](O)[C@H](N)[C@H]1O	inactive
CC1=CC(=O)NS(=O)(=O)O1	inactive
O=C(O)[C@H]1C(=CCO)O[C@H]2CC(=O)N12	inactive
CCC(Cc1c(I)cc(I)c(O)c1I)C(=O)O (stereo not drawn)	inactive
CCCCC[C@H](O)/C=C/[C@@H]1[C@H]2C/C(=C/CCCC(=O)O)O[C@H]2C[C@H]1O	inactive

SMILES	Potency
FCOC(C(F)(F)F)C(F)(F)F	inactive
C=Cc1ccc(S(=O)(=O)O)cc1	inactive
CC12CCC(C[N+](C)(CCC[N+](C)(C)C)C1)C2(C)C (stereo not drawn)	inactive
CC1CC(OC(=O)C(O)c2ccccc2)CC(C)(C)C1 (stereo not drawn)	inactive
CC/C(=C(/CC)c1ccc(OP(=O)(O)O)cc1)c1ccc(OP(=O)(O)O)cc1	inactive
O=C(NNCNNC(=O)c1ccncc1)c1ccncc1	inactive
CC(C)c1ncc([N+](=O)[O-])n1C	inactive
CC(C)CCC[C@@H](C)[C@H]1CC[C@H]2[C@@H]3CC[C@@H]4C[C@H](O)CC[C@]4(C)[C@H]3CC[C@]12C	inactive
Cc1ccc(S(=O)(=O)NCl)cc1	inactive
CC(/C=C/C=C(\C)C(=O)O[C@@H]1O[C@H](CO[C@@H]2O[C@H](CO)[C@@H](O)[C@H](O)[C@H]2O)[C@@H](O)[C@H](O)[C@H]1O)=C\C=C\C=C(C)\C=C\C=C(/C)C(=O)O[C@@H]1O[C@H](CO[C@@H]2O[C@H](CO)[C@@H](O)[C@H](O)[C@H]2O)[C@@H](O)[C@H](O)[C@H]1O	inactive
CCCCCCCCCCCCCCCCCC(=O)OCC(C)O (stereo not drawn)	inactive
CC(C)(Oc1ccc(C2CCCc3ccccc32)cc1)C(=O)O (stereo not drawn)	inactive
CO	inactive
O=C(O)/C=C/C(=O)Nc1ccc(S(=O)(=O)Nc2nccs2)cc1	inactive
N[C@H](CC(=O)O)C(=O)O	inactive
CCCc1ccc(C(=O)O)cc1	inactive
O=S(=O)(O)CC(S)CS (stereo not drawn)	inactive
O=c1[nH]c(=O)n([C@H]2C[C@H](O)[C@@H](CO)O2)cc1/C=C/Br	inactive
CN[C@@H]1[C@H](O[C@H]2[C@H](O[C@H]3[C@H](O)[C@@H](O)[C@H](N=C(N)N)[C@@H](O)[C@@H]3N=C(N)N)O[C@@H](C)[C@]2(O)C=O)O[C@@H](CO)[C@H](O)[C@H]1O	inactive
